Experimental data published in PubChem BioAssay AID1345083 (National Center for Advancing Translational Sciences (NCATS), 2018).
About 6,200 (6.6%) of roughly 94,000 compounds were called active. Where a call stands in place of a potency, no number is given. Another 31% or so got no clear call; they are omitted. Calls come from the whole dose curve; as a rule, active = well fitted inhibition curve with a large enough effect; inconclusive = small, poorly fitted or top-dose-only effect; inactive = flat fitted curve, though single readings scatter. The full list was thinned out, with actives kept by preference.

Experiment: Cytotoxic Profiling in HEK 293 Cell Line of Diverse Libraries Using Quantitative High-Throughput Screening; note: nearly all actives have a fitted effect of over 60% in size
Settings: HEK 293 viability, ATP luminescence (CellTiter-Glo), 48-72 h; series mostly up to 115 µM
In short: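 qHTS cytotoxicity; HEK 293, 250 cells/well; compound pinned; 48 or 72 hr, 37 degree Celsius, 5% CO2, 95% humidity; CellTiter-Glo, 10 min RT; luminescence (ATP).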
Potency is the fitted concentration of half-maximal effect.

Compound | Potency
CCC1CN(C(=O)c2ccc(C#CC(C)(C)O)o2)CCN1C(C)C (centres undefined) | inactive
O=C(NCCCn1cccn1)C1CCCCc2nnc(-c3ccccc3)n21 (centres undefined) | inactive
Cn1nccc1C(=O)N1CCCCCNC(=O)[C@@H]2CCC[C@@H]21 | inactive
CN(C)c1cccc(-c2cnc(Nc3ccc(N4CCOCC4)cc3)c3c2CCO3)c1 | 22.4 µM (active)
CC(=O)NCc1nnc2n1C(C(=O)N1CCN(C)CC1)CC2 (centres undefined) | inactive
COc1cccc(C(=O)N2CCC(Cc3nc(-c4cnccn4)no3)CC2)c1 | inactive
Cc1nc(CCNC(=O)NC2CCCC2)no1 | inactive
C#CCN[C@@H]1C[C@@H]2c3[nH]c4ccccc4c3C[C@@H](C(=O)OC)N2[C@H](c2ccc(F)cc2)C1 | 31.6 µM (active)
CC(C)Oc1ccc(CN2CCCC(COc3ccccc3C(=O)N3CCCC3)C2)cc1 (centres undefined) | 39.8 µM (active)
CN1CCCCCC1C(=O)NCc1cccnc1Oc1ccccc1F (centres undefined) | inactive
O=C(Cc1ccc(F)cc1)N1CCOCC2(CN(Cc3ccccc3)C2)C1 | 39.8 µM (active)
COc1ccc2[nH]cc(CCNC(=O)C3CCCN(Cc4ccncc4)CCC(=O)NCC3)c2c1 (centres undefined) | inactive
Cc1nonc1OCCNC1CCC2(CCNCC2)CC1 | inactive
CCn1nc(C)cc1C(=O)N1C[C@H]2OC(=O)N(CCCN3CCOCC3)[C@H]2C1 | inactive
Cc1noc(C)c1-c1cc(-c2ccccc2Oc2ccccc2)cn2cncc12 | 79.4 µM (active)
O=C(NCc1cccnc1)c1cn2cc(-c3cccc(C(F)(F)F)c3)sc2n1 | 28.2 µM (active)
COCC1CN(C(=O)c2ccc(C#N)cc2)CC12CCOCC2 (centres undefined) | inactive
Cn1ccnc1CN1CCCC(CCC(=O)Nc2ccccc2F)C1 (centres undefined) | inactive
CCOC(=O)C1=CN(CC(=O)Nc2ccccc2F)S(=O)(=O)N=C1C | inactive
Cc1cccc(CNC(=O)C2Cn3cccc3C(=O)N2CC(C)C)c1 (centres undefined) | inactive
CNC(=O)c1cc(C)nc2onc(C3CCN(C(=O)c4ccc(C)cc4)CC3)c12 | inactive
CCN1c2cc(C(=O)Nc3ccc(F)c(Cl)c3)ccc2C(=O)N2CCCCC21 (centres undefined) | 39.8 µM (active)
COc1ccc(-c2ccccc2C(=O)N2CCC(NC(=O)Cc3ccc(F)cc3)CC2)nn1 | inactive
O=C(c1ccccc1)N1CCC2(CC(c3cccnc3)=NO2)C1 (centres undefined) | inactive
CN1CCN(C2CCOC3(CCN(S(=O)(=O)c4cn(C)cn4)CC3)C2)CC1 (centres undefined) | inactive

Compound | Potency
CC(=O)N1CCc2[nH]cnc2C12CCN(C(=O)c1ccc(=O)[nH]c1)CC2 | inactive
COCc1ccc2c(c1)c(OC(C)(C)C(=O)NC1CCC(O)CC1)nn2Cc1cccnc1 (centres undefined) | inactive
O=C1CCCCC(CNC(=O)c2ccoc2)N1 (centres undefined) | inactive
COc1cncc(-c2cccc(COc3ccc4c(cnn4CC[S+](C)(=O)[O-])c3)c2)c1 | 56.2 µM (active)
CS(=O)(=O)c1ccc(CN2CCC[C@H]2c2nc(-c3ccc(N4CCC(C(N)=O)CC4)nc3)no2)cc1 | inactive
Cc1nnc2n1C(C)CN(C(=O)CCCc1nc(-c3ccncc3)no1)C2 (centres undefined) | inactive
COC1CCOC2(CCN(C(=O)c3cnccn3)CC2)C1 (centres undefined) | inactive
O=C(NC1CCCCC1)C1CN(C(=O)c2ccccc2F)CC12CCOCC2 (centres undefined) | inactive
CCc1ocnc1C(=O)NC1CC(c2cc(N3CCC(O)C3)ncn2)C1 (centres undefined) | inactive
CCCN(CC1CCOC1)S(=O)(=O)c1ccccc1Cl (centres undefined) | inactive
CN(C)CCNC(=O)[C@H]1C[C@@](C)(C(=O)O)N(C)[C@H]1c1ccc(Cl)cc1 | inactive
Cc1ccc(CN2CCOC[C@H]2c2ncc(-c3cccc(F)c3)[nH]2)cc1 | 70.8 µM (active)
O=C(NCc1cccs1)c1nc(-c2cc(Cl)cc(Cl)c2)c2ccccn12 | inactive
O=C1CCN(Cc2ccc3c(c2)CCO3)CCOCCN1 | inactive
COc1ccccc1-c1onc(C)c1C(=O)NCc1ccc(Cl)cc1 | inactive
Cn1cc(CN2CCOC[C@H]2c2ncc(-c3cccc(F)c3)[nH]2)c2ccccc21 | 35.5 µM (active)
Cc1nn(-c2cccc(Br)c2)c(C)c1[C@@H]1C=C[C@@H](NS(=O)(=O)c2ccccc2)C1 | 44.7 µM (active)
C[S+](=O)([O-])N1CC2(Cc3ccccc31)CN(C(=O)C1CC1)C2 | inactive
CN(CCc1ccccn1)[C@@H]1[C@H](O)[C@H](CO)O[C@@H]1CNS(=O)(=O)c1cccs1 | inactive
CC(C)N1Cc2cc(C(=O)Nc3cccc4c3CCCC4)sc2C1 | 28.2 µM (active)
COC1CCC(C(=O)N2CCC3(CC2)OC(=O)N(Cc2ccccc2)C3(C)c2ccccc2)CC1 (centres undefined) | inactive
COc1cc2c(cc1C(=O)N1CCC3(CCCN(C)C3=O)C1)CCC2 (centres undefined) | inactive
Cc1nn(-c2ccccc2)c2c1C(C)N(C1CN(C(=O)Nc3ccccc3)C1)C2=O (centres undefined) | inactive
O=c1[nH]c(C2CCN(Cc3ccc(F)cc3)CC2)nn1Cc1ccccc1 | inactive
